Measurements taken from PubChem BioAssay (NCATS).
“And” between values parts separate entries of the source, which are not always exact repeats. Identical values can stand only once. Records with an inconclusive call do not appear. The source made the active and inactive calls. Unless noted, calls follow the shape of the dose curve; as a rule, active = well fitted curve in the direction sought with a large enough effect; inconclusive = small, poorly fitted or top-dose-only effect, or another doubt; inactive = no such curve, though single readings can be large; an effect the other way counts as inactive or inconclusive.

Legend:
[1] = AP1 Signaling Pathway (AID 357; active = well fitted curve in either direction with a large enough effect, not every such curve was filed as active;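 also: ME-180 reporter cells stimulated with EGF at its EC50 level; % is scaled to controls: 0 for no effect and ±100 for the full control effect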); conditions: ME-180 AP-1-bla reporter, EGF-induced, beta-lactamase ratio, 5 h
Procedure, shortened: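 AP-1-bla ME-180 cells, Opti-MEM + 0.5% dialyzed FBS, plated overnight 37 °C. Cpd titration + EC50 EGF, 5 h 37 °C. CCF4 2.5 h RT; ex 405, em 460/530 ratio → %activity, AC50.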

[2] = molecular target: Cytochrome P450 1A2 (Homo sapiens) (UniProt P05177); assay: p450-cyp1a2 (AID 410; calls by dose curve; also: potency is read from the fitted curve at half-maximal effect;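 as to activity change, negative = inhibition: -100% = full effect of reference inhibitor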)
Procedure, shortened: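 Human CYP1A2 (20nM) demethylated Luciferin-ME at its Km (100uM) in 100mM KPO4. After 10 min compound preincubation, NADPH regeneration ran the reaction 60 min at room temperature. Luciferin was read by luminescence, normalized to 57 uM furafylline.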

[3] = NFAT Signaling Pathway (AID 444; active = well fitted curve in either direction with a large enough effect, not every such curve was filed as active;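 also: carbachol stimulus at about its EC50 of 1 µM final; % is scaled to controls: 0 for no effect and ±100 for the full control effect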); conditions: Jurkat NFAT-bla M1, carbachol, beta-lactamase ratio, 5 h
Procedure, shortened: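 Jurkat cells carrying an NFAT-driven β-lactamase reporter and co-transfected muscarinic M1 receptor were treated with compound plus carbachol (1 uM final, an EC50 level) for 5 h at 37 °C. CCF4 loading followed for 1 h at RT; 460/530 nm ratio gave %activity.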

[4] = Stat Signaling Pathway (AID 446; active = well fitted curve in either direction with a large enough effect, not every such curve was filed as active;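 also: ME-180 cervical cancer cells given 40 pM IL-6 alongside compound; SIE-controlled beta-lactamase reporter measured as 460/530 nm FRET emission ratio; % is scaled to controls: 0 for no effect and ±100 for the full control effect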); conditions: ME-180 SIE beta-lactamase reporter, IL-6 stimulated, 5 h
Procedure, shortened: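 Screening format detects activators and inhibitors alike: ME-180 SIE-bla cells stimulated at 40 pM IL-6 for 5 hrs with compound, then dual-emission beta-lactamase read at 405 nm excitation.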

[5] = molecular target: Glucocorticoid receptor (Homo sapiens) (UniProt P04150); assay: GR-GFP Redistribution (AID 450;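 active = compounds whose dose series gives a full or clear partial fitted curve of increased nuclear translocation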; also: potency is read from the fitted curve at half-maximal effect); conditions: U2OS GR-GFP nuclear translocation, laser cytometry, 2 h
[6] = molecular target: Glucocorticoid receptor (Homo sapiens) (UniProt P04150); assay: GR-EFC Redistribution (AID 451; calls by dose curve; also: potency is read from the fitted curve at half-maximal effect); conditions: CHO-K1 GR-EFC translocation, beta-gal luminescence, 2 h
Procedure, shortened: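 CHO-K1 cells stably expressing nuclear-localized β-gal enzyme acceptor and GR fused C-terminally to the enzyme donor fragment; ligand-driven nuclear translocation restores β-gal by complementation. Compounds titrated up to 46 uM final, 2 h at 37 °C; luminescence read.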

[7] = molecular target: Mitogen-activated protein kinase 10 (Mus musculus) (UniProt Q61831); assay: JNK3 AlphaScreen Assay (AID 530; active = well fitted curve in either direction with a large enough effect, not every such curve was filed as active;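 also: kinase came from lysate of stimulated human HepG2 cells; signal reports phosphorylation of biotinylated GST-cJun 1-79 at Ser73 with 10 µM ATP; % is scaled to controls: 0 for no effect and ±100 for the full control effect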)
Procedure, shortened: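 JNK3 came from HepG2 lysates pre-activated with IL-1beta and TNF-alpha and phosphorylated biotinylated GST-cJun (1-79) at 10 uM ATP, pH 7.6, room temperature. Compounds were titrated. AlphaScreen signal used anti-phospho-cJun (Ser73) antibody.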

[8] = molecular target: 3',5'-cyclic-AMP phosphodiesterase 4B (Homo sapiens) (UniProt Q07343); assay: qHTS Assay for Inhibitors of PDE-IV (AID 607; active = well fitted activation curve with a large enough effect in the main read-out, with a control signal flat, not every such curve was filed as active; also: % of control where 0% means no effect)
Procedure, shortened: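 The readout is membrane depolarisation from a cAMP-sensing CNG channel, detected with a potential dye at ex 535/em 590. Cells were HEK293-derived (endogenous PDE-IV) at 1000 cells/well, titrated up to 22.9 uM final.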

[9] = qHTS Assay for Lipid Storage Modulators (AID 1519; calls by dose curve); conditions: Drosophila S3 cells, BODIPY lipid droplet/cell ratio, laser cytometry, cells loaded with oleic acid; for activity change, negative = inhibition: at 25.7 µM (top of the series)
Procedure, shortened: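 Cells seeded at 5,000 per well were treated with compounds over a concentration series and loaded with oleic acid (400 uM, as added). Lipid droplet fluorescence (488 nm excitation, 500-530 nm channel) was read by laser-scanning cytometry and normalized to 20 uM Triacsin C.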

[10] = molecular target: ATP-dependent 6-phosphofructokinase (Trypanosoma brucei brucei) (UniProt O15648); assay: qHTS Assay to Find Inhibitors of T. brucei phosphofructokinase: hit validation (AID 492961)
Procedure, shortened: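 Reaction: 0.1 M triethanolamine pH 8.0, 5 mM MgCl2, F6P 0.5 mM, ATP 0.1 mM, PFK 1.25 nM, 45 min RT. Read-out: ADP-Glo luminescence. Analysis: concentration-response fits, classed by r2 and efficacy.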

[11] = molecular target: Ubiquitin carboxyl-terminal hydrolase 1 (Homo sapiens) (UniProt O94782); assay: Inhibitors of USP1/UAF1: Pilot qHTS (AID 504865); also: nearly all actives have a fitted effect of over 35% in size; also: potency is read from the fitted curve at half-maximal effect
Procedure, shortened: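 Kinetic fluorescence assay: 1nM USP1/UAF1, 15 min compound preincubation, then 150nM Ub-Rho; 480/540 nm.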

[12] = qHTS profiling for inhibitors of Plasmodium falciparum proliferation (AID 504749);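 also: 0% = DMSO vehicle and full inhibition = artemisinin control; nearly all actives have a fitted effect of over 60% in size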; conditions: P. falciparum in erythrocytes, SYBR Green DNA, 72 h, at 12.8 µM (top of the series)
Procedure, shortened: (§1)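 P. falciparum-infected erythrocytes (0.3% parasitemia, 2.5% hematocrit final) were exposed to compounds for 72 h at 37 C in 5% CO2, then lysed with SYBR Green buffer overnight at room temperature; parasite DNA fluorescence was normalized to artemisinin and DMSO controls.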

AS120 = assay: as above; conditions: P. falciparum in erythrocytes, SYBR Green DNA, 72 h; series mostly up to 28.7 µM
Procedure, shortened: as §1

CP238 = assay: as above; conditions: P. falciparum in erythrocytes, SYBR Green DNA, 72 h; series mostly up to 12.8 µM
Procedure, shortened: as §1

CP250 = assay: as above; conditions: P. falciparum in erythrocytes, SYBR Green DNA, 72 h; series mostly up to 12.8 µM
Procedure, shortened: as §1

CP262 = assay: as above; conditions: P. falciparum in erythrocytes, SYBR Green DNA, 72 h; series mostly up to 12.8 µM
Procedure, shortened: as §1

CP265 = assay: as above; conditions: P. falciparum in erythrocytes, SYBR Green DNA, 72 h; series mostly up to 12.8 µM
Procedure, shortened: as §1

FAB9 = assay: as above; conditions: P. falciparum in erythrocytes, SYBR Green DNA, 72 h; series mostly up to 12.8 µM
Procedure, shortened: as §1

JCK = assay: as above; conditions: P. falciparum in erythrocytes, SYBR Green DNA, 72 h; series mostly up to 12.8 µM
Procedure, shortened: as §1

PC49 = assay: as above; conditions: P. falciparum in erythrocytes, SYBR Green DNA, 72 h; series mostly up to 12.8 µM
Procedure, shortened: as §1

[13] = at 7.69 µM (top of the series) unless noted
[14] = measured here: cell count channel max response
[15] = measured here: lipid channel max response

Sequence of ATP-dependent 6-phosphofructokinase (Trypanosoma brucei brucei) (O15648 whole entry, looked up): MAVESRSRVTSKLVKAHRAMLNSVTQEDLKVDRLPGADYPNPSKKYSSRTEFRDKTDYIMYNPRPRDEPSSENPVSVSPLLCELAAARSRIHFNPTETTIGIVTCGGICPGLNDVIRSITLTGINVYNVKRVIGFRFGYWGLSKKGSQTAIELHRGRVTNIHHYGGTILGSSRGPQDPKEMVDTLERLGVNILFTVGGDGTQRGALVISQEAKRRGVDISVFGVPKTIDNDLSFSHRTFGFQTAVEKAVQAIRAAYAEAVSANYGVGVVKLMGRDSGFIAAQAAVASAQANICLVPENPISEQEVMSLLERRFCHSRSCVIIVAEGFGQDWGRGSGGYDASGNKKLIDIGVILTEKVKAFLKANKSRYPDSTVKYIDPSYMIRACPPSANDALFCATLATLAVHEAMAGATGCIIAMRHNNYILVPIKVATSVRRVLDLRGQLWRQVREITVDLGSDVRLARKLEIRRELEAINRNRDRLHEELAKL
Sequence of Glucocorticoid receptor (Homo sapiens) (P04150 whole entry, looked up, the tested form may be a part): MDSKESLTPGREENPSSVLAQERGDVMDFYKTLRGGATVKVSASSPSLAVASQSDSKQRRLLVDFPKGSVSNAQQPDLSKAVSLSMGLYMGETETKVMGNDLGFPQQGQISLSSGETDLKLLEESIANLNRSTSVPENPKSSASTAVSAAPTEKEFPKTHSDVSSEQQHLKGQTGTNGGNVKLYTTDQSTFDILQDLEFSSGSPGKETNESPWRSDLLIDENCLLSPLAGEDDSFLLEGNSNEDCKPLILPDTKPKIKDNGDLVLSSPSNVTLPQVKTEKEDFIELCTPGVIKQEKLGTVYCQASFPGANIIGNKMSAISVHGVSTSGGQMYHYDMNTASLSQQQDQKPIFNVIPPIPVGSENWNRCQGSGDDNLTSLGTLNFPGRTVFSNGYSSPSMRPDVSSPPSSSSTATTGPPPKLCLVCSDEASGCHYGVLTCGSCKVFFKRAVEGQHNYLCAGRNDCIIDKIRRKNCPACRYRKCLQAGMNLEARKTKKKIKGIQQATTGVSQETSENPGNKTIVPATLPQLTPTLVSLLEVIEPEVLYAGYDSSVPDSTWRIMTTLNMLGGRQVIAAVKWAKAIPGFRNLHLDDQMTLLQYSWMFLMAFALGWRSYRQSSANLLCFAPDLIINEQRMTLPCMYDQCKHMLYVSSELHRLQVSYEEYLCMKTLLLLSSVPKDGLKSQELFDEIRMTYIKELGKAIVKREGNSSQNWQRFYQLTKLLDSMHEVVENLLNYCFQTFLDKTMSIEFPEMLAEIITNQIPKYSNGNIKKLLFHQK
Sequence of Ubiquitin carboxyl-terminal hydrolase 1 (Homo sapiens) (O94782 whole entry, looked up): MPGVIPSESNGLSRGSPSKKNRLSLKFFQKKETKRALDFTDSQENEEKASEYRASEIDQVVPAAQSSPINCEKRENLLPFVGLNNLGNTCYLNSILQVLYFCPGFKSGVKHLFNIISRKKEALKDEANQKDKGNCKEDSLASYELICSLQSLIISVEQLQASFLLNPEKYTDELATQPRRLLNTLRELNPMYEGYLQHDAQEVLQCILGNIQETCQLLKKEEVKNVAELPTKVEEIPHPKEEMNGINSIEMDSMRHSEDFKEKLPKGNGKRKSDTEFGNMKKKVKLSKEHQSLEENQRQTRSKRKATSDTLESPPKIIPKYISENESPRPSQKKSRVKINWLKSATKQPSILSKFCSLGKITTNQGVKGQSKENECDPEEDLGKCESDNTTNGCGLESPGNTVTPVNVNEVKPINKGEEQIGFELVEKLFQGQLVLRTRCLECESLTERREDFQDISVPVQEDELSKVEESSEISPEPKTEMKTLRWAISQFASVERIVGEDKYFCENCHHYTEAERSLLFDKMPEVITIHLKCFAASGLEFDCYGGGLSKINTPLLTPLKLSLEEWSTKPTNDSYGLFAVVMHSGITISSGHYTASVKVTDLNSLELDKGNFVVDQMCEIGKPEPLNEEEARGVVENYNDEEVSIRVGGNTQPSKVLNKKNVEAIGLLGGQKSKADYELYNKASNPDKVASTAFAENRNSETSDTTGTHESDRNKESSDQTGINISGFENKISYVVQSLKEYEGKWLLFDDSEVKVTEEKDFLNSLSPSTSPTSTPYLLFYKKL
Sequence of Cytochrome P450 1A2 (Homo sapiens) (P05177 whole entry, looked up): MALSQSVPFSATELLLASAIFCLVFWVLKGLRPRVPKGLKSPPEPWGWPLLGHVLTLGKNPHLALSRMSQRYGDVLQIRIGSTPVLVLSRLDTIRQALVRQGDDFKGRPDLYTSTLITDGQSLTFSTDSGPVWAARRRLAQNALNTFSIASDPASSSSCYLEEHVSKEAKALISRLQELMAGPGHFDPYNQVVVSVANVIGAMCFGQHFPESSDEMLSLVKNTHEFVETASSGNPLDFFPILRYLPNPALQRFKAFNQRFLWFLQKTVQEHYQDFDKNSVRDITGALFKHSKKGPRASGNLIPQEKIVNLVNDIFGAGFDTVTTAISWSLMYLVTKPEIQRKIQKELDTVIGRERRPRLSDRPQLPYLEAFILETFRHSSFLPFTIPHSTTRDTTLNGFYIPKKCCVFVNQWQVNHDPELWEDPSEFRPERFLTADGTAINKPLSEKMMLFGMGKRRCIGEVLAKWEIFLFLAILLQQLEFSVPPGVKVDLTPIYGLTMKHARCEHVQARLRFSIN
Sequence of 3',5'-cyclic-AMP phosphodiesterase 4B (Homo sapiens) (Q07343 whole entry, looked up): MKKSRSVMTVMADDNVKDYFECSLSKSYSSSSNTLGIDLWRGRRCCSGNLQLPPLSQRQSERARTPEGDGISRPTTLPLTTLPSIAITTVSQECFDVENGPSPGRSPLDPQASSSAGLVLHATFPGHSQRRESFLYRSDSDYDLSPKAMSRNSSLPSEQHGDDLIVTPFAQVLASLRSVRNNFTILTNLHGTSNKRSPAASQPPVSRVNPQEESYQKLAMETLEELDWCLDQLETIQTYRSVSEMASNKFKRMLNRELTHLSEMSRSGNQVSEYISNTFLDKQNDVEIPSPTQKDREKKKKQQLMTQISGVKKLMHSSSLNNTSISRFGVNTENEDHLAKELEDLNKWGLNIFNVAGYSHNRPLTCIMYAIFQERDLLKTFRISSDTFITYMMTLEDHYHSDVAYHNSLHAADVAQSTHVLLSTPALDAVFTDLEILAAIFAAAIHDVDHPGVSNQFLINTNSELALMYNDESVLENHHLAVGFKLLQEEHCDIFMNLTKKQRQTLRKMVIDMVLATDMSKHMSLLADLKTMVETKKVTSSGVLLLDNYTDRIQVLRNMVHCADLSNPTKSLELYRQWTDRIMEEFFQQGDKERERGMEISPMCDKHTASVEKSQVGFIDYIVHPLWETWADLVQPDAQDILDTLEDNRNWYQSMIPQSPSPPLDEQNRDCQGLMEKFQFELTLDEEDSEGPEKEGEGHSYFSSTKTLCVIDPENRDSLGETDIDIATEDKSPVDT

CC(=O)Nc1c(I)c(C(=O)N[C@H]2[C@@H](O)[C@H](O)[C@H](CO)O[C@@H]2O)c(I)c(N(C)C(C)=O)c1I
inactive: activity change, negative = inhibition [1, 13] 9.89% [at 17.2 µM] | Potency [2] | activity change, negative = inhibition [3, 13] -0.843% [at 17.2 µM] | activity, negative = inhibition [4, 13] -3.76% [at 17.2 µM] | Potency [5] > 20.6 µM | Potency [6] > 20.6 µM | Potency [7] | Potency [8] | activity change, negative = inhibition [9] -0.4% | outcome [10] | Potency [11] | activity, negative = inhibition ([12]; parasite line A) 8.5% | activity, negative = inhibition ([12]; parasite line B) 4.91% | Potency (AS120) | Potency (CP238) | Potency (CP250) | Potency (CP262) | Potency (CP265) | Potency (FAB9) | Potency (JCK) | Potency (PC49)
-5.12%: max response [9, 15]
-8.07%: max response [9, 14]

CN1[C@@H](CC(=O)c2ccccc2)CCC[C@@H]1C[C@@H](O)c1ccccc1
-6.57%: max response [9, 14]
inactive: activity change, negative = inhibition ([1]; at 17.2 µM (top of the series)) -1.05% | activity change, negative = inhibition ([1]; at 38 µM (top of the series)) 6.06% | activity, negative = inhibition ([4]; at 17.2 µM (top of the series)) 0.159% | activity, negative = inhibition ([4]; at 38 µM (top of the series)) -8.54% | Potency [7] | Potency [8] | activity change, negative = inhibition [9] -0.989% | Potency [11]
-6.75%: max response [9, 15]
active: Potency [2] 31.6 µM and 5.01 µM

CN(C)[C@H]1C(=O)C(C(=O)NCN2CCCC2)=C(O)[C@]2(O)C(=O)C3=C(O)c4c(O)cccc4[C@@](C)(O)[C@H]3C[C@@H]12
-14%: max response [9, 14]
active: Potency [11] 28.2 µM
inactive: activity change, negative = inhibition [1, 13] 4.94% [at 17.2 µM] | Potency [2] | activity change, negative = inhibition [3, 13] -7.08% [at 17.2 µM] | activity, negative = inhibition [4, 13] 7.95% [at 17.2 µM] | Potency [5] > 20.6 µM | Potency [6] > 20.6 µM | Potency [7] | Potency [8] | activity change, negative = inhibition [9] -2.08% | outcome [10] | activity, negative = inhibition ([12]; parasite line A) -2.6% | activity, negative = inhibition ([12]; parasite line B) 2.5% | Potency (AS120) | Potency (CP238) | Potency (CP250) | Potency (CP262) | Potency (CP265) | Potency (FAB9) | Potency (JCK) | Potency (PC49)
-16.5%: max response [9, 15]

C[C@@H](C(=O)O)c1cccc(C(=O)c2ccccc2)c1
11.1%: max response [9, 14]
10.1%: max response [9, 15]
inactive: activity change, negative = inhibition ([1]; at 17.2 µM (top of the series)) 5.98% | activity change, negative = inhibition ([1]; at 38 µM (top of the series)) 9.29% | activity change, negative = inhibition ([3]; at 17.2 µM (top of the series)) 5.64% | activity change, negative = inhibition ([3]; at 38 µM (top of the series)) 19.5% | activity, negative = inhibition ([4]; at 17.2 µM (top of the series)) 6.92% | activity, negative = inhibition ([4]; at 38 µM (top of the series)) 4.82% | Potency [7] | Potency [8] | activity change, negative = inhibition [9] -0.218% | outcome [10] | Potency [11]
